The list is not random: actives were taken first. Their share in the collection is about 14%.
Pf growth 96h: Primary qHTS for delayed death inhibitors of the malarial parasite plastid, 96 hour incubation | P. falciparum luciferase reporter growth, 96 h | Potency, µM (titrated, usually from 28.7 µM), without a hit: at the highest dose activity change, negative = inhibition, hits mostly inhibitors | actives 6.9% (n = 320,000) | AID 504834, 2011; also: potency is read from the fitted curve at half-maximal effect
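Delayed-death screen, second-generation endpoint: infected erythrocytes, 2% hematocrit, 0.05% parasitemia final; 96 hours at 37 C, 5% CO2; luciferase detection reagent; luminescence decrease equals reduced growth.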
MARV entry inh: qHTS for inhibitors of binding or entry into cells for Marburg Virus. Marburg virus pseudotyped entry inhibition, cell reporter. AID 540276, 2011. actives 1.8% (n = 300,000). Potency, µM (series often up to 37.8 µM), for the others: top-dose activity change, negative = inhibition, hits mostly inhibitors; calls by dose curve; tested in HEK293 cells; also: potency is read from the fitted curve at half-maximal effect
HCMV antiviral: qHTS Assay for inhibitors of the human cytomegalovirus (HCMV); actives 4.5% (n = 410,000); HFF cells, HCMV-luciferase reporter, 72 h; hits give low values; activity change, negative = inhibition, % at 57.5 µM; in the data active = activity change below about -60%; inconclusive = no clear call, values can overlap the other calls; inactive = above about -39%
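Luciferase read-out from HCMV-luciferase-infected HFFs (MOI 1 PFU/cell) 72 h post infection at 37C; compounds added after 16 h cell attachment; activity normalized between buffer-only basal and Salinomycin (10uM) inhibitor controls.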
HCV inhibitor: qHTS Assay for Inhibitors of Hepatitis C Virus (HCV); Huh7.5.1 HCVcc-Cre infection, luciferase reporter, 44 h; Potency, µM (series often up to 41.8 µM), inactives show top-dose activity change, negative = inhibition, hits mostly inhibitors; actives 3.4% (n = 340,000); also: potency is read from the fitted curve at half-maximal effect
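Infectious HCVcc-Cre (~0.5 moi) was added to cells just after compound, with cells seeded 4 h earlier at 1,000 per well. Luciferase activity after 44 h culture reported infection; substrate was incubated 15 min at room temperature before reading.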
Pf growth 48h: Primary qHTS for delayed death inhibitors of the malarial parasite plastid, 48 hour incubation. P. falciparum luciferase growth in erythrocytes, 48 h. Potency, µM (titrated, usually from 28.7 µM), without a hit: at the highest dose activity change, negative = inhibition, most hits filed as inhibitors. actives 5.9% (n = 310,000); also: potency is read from the fitted curve at half-maximal effect
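Erythrocytes infected with P. falciparum carrying an integrated firefly luciferase reporter (2% hematocrit, 0.1% parasitemia final) were exposed to compounds in RPMI 1640 with 0.5% Albumax at 37 C, 5% CO2. Growth inhibition was scored as reduced luminescence.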
Lassa entry inh: qHTS for Inhibitors of binding or entry into cells for Lassa Virus. Lassa virus pseudotype entry inhibition, cell reporter. Potency, µM (top dose mostly 37.9 µM), without a hit: at the top dose activity change, negative = inhibition, most hits filed as inhibitors. actives 1.2% (n = 300,000). AID 540256, 2011; calls by dose curve; tested in HEK293 cells; also: potency is read from the fitted curve at half-maximal effect; nearly all actives have a fitted effect of over 50% in size
* = called active by the depositor; i = inactive; ? = inconclusive; nt = not tested or not shown; [ ] = dose if it differs, or a comment. Unless noted, calls follow the shape of the dose curve; as a rule, active = well fitted inhibition curve with a large enough effect; inconclusive = small, poorly fitted or top-dose-only effect, or another doubt; inactive = no such curve, though single readings can be large or run the other way. % is scaled to controls: 0 for no effect and ±100 for the full control effect.

SMILES	Pf growth 96h	MARV entry inh	HCMV antiviral	HCV inhibitor	Pf growth 48h	Lassa entry inh
CCC(C)[C@H](NC(=O)C1(c2ccccc2)CCN(C(=O)OC(C)(C)C)CC1)C(=O)N[C@@H](C(=O)O)c1ccccc1 (stereo partly drawn)	13µM*	nt	4	23%	13µM*	nt
Cc1ccccc1NC(=O)C(C)OC(=O)C1CC(=O)N(Cc2ccco2)C1 (stereo not drawn)	-18%	nt	-102*	16%	?	nt
Cc1ccn(-c2ccc([N+](=O)[O-])cc2)n1	?	15%	-88*	6%	29%	-11%
COc1ccc(COC(=O)NN=C2C[C@@H](O)[C@@H](O)[C@@H]3[C@H]4C(=O)N([C@@H](C)c5ccccc5)C(=O)[C@@H]4CC[C@H]23)cc1	nt	-1%[14.2 µM]	nt	nt	nt	?
CCCCN(C(=O)CSc1nnc(Nc2ccc(C)c(C)c2)s1)c1c(N)n(Cc2ccccc2)c(=O)[nH]c1=O	nt	?	29	10µM*	-26%	?
O=C(NCc1cccnc1)/C(=C/c1ccccc1)NC(=O)c1ccccc1	-3%	15%[46.1 µM]	-37	1%	3%	11%
COc1ccc(N=C(C)C2=C(O)COC2=O)cc1	0.33µM*	0%	?	21%	nt	7%
O=C(Nc1ccc(OCC(F)(F)C(F)F)c(C(F)(F)F)c1)c1ccccc1	nt	-20%	-39	10µM*	nt	-16%
c1ccc(-c2ccc3c(c2)c2c4n3CCN=C4CCC2)cc1	?	26µM*	-15	?	-63%	-5%
C=CC[C@]12CCc3ccccc3C1N(c1ccc(C(=O)OCC)cc1)C2=O (stereo partly drawn)	?	nt	11	?	13µM*	nt
C=CCNC(=S)N1CCC(Cc2ccccc2)CC1	12µM*	-24%[46.1 µM]	13	-8%	?	-27%[46.1 µM]
Cc1cc(N/N=C/c2ccc(F)cc2)nc(NCc2ccccc2)n1	?	?	5	11µM*	0.41µM*	?
NC(=O)c1cccc(-c2ccnc3c2CC(C(=O)NCc2cccc(Cl)c2)O3)c1 (stereo not drawn)	nt	nt	-22	nt	nt	nt
CCn1c2ccccc2c2cc(NC(=O)c3cccc([N+](=O)[O-])c3C)ccc21	?	?	?	4µM*	-6%	-28%
CCN(CC)S(=O)(=O)c1ccc(OC(C)C)c(NC(=O)c2c3c(nc4ccccc24)CCN(Cc2ccccc2)C3)c1	2.9µM*	?	-36	?	2.6µM*	?
CCCCC[C@@H](C)N1C[C@H](COCc2ccccc2)Oc2cc(N3CC[C@H](O)C3)ccc2S1(=O)=O	nt	nt	10	nt	nt	nt
CC1CC2(CCCCC2)N2C(=O)C(=O)c3cccc1c32 (stereo not drawn)	-1%	?	-26	?	-6%	-8%
c1ccc2c(C(c3nnnn3-c3ccc4c(c3)OCCO4)N3CCCCC3)ccnc2c1 (stereo not drawn)	nt	nt	-13	nt	nt	nt
Cc1ccc(C)c(NS(=O)(=O)c2ccc3c(c2)NC(=O)CO3)c1	-28%	-5%[46.1 µM]	-28	19%	6%	?
CCOC(=O)c1ccc2c(c1)n(CC)c(/C=C/Nc1ccccc1)[n+]2CC	?	?	-8	-11%	?	?
Cc1ccc(-c2cn3nc(N4CCC(C(=O)Nc5ccccc5C)CC4)sc3n2)cc1	nt	nt	0	nt	nt	31%[46.1 µM]
COc1ccc(C2c3ccc(O)cc3Oc3ncn(CCN4CCOCC4)c(=N)c32)cc1OC (stereo not drawn)	?	2%	-9	-23%	?	-10%
COc1ccc(-n2c(=O)c3ccccc3n(CC(=O)OCc3ccccc3)c2=O)cc1OC	66%	4%[46.1 µM]	-28	7%	40%	-27%
CCn1c(-c2cc(C3CC3)nc3ccccc23)n[nH]c1=S	?	?	-37	-6%	?	4%
C=C[C@]1(C)C=C2CCC3[C@](C)(CCC[C@@]3(C)C(=O)O)C2CC1 (stereo partly drawn)	1%	nt	nt	2.2µM*	-28%	nt
SMILES	Pf growth 96h	MARV entry inh	HCMV antiviral	HCV inhibitor	Pf growth 48h	Lassa entry inh
CSc1ccc(NC(=O)Nc2cc(C)ccn2)cc1	i	7.1µM*	6	-16%	125%	7.1µM*
COc1ccc2cc(S(=O)(=O)N3CCCCC3)ccc2c1S(=O)(=O)N1CCCCC1	?	?	-72*	?	?	-21%
Cc1ccc(C)c(N2CCN(C(=O)CN3C(=O)COc4ccc(S(=O)(=O)N5CCC(C)CC5)cc43)CC2)c1	nt	1%[46.1 µM]	8	nt	nt	4%[46.1 µM]
CCC1CCCCN1C(=O)C1CC(c2cc(Cl)c(OC)cc2OC)=NO1 (stereo not drawn)	nt	2%	-20	3%	?	-1%
O=C(c1ccccc1F)N1CCCC(N2CCN(Cc3ccc4c(c3)OCO4)CC2)C1 (stereo not drawn)	nt	nt	-10	nt	nt	nt
O=C(CSc1ccccc1)NCC1(N2CCOCC2)CCCCC1	2%	-29%	-77*	-12%	-2%	1%
Cc1ccccc1OCCCCc1c(C)n[nH]c1C	49%	?	?	nt	-15%	-31%[14.3 µM]
COc1ccc(OC)c(NS(=O)(=O)c2ccc(N3CCCC3=O)cc2)c1	-2%	?	-73*	-8%	1%	?
COc1ccc(-n2c(=O)c3c(C)c(C)sc3n(CC(=O)NCc3ccc(C)cc3)c2=O)c(OC)c1	nt	1%[46.1 µM]	-31	nt	nt	?
CCN(C(=O)CSc1cccc[n+]1[O-])C1CCCCC1	nt	nt	0	15%	nt	nt
O=C(NCc1ccco1)C1CCCN(S(=O)(=O)c2ccc(Br)cc2)C1 (stereo not drawn)	15µM*	-32%[46.1 µM]	?	1%	-15%	6%
Cc1ccc(O)c(CNc2cccc(C)n2)c1	27%	-7%	-7	1%	?	11%
COc1cc(CC(=O)OCC(=O)Nc2sccc2C(N)=O)cc(OC)c1OC	-4%	11µM*	-39	10µM*	16%	?

Bioassay records deposited in PubChem BioAssay by National Center for Advancing Translational Sciences (NCATS).
